Activity calls are given as the source filed them.
Experiments:
[1] = E. coli DRC41 culture turbidity changes, primary screen, E. coli filamentation inducer project, strain DRC41, OD650, 48 h (AID 1152);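 note: E. coli MC1000 strain DRC41 lacking acrAB efflux pump and sulA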; details: E. coli DRC41 (acrAB sulA), higher = more signal, called active from +8 up or from −8 down
[2] = small-molecule binders of probe aLefty1, primary screen, biochemical, small-molecule microarray, 635/667 nm fluorescence (AID 1153); details: higher = more signal;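 note: score merges spot fluorescence with signal-to-noise ratio from the scanned slide images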
[3] = PSAC antagonists in infected red cells, primary screen, cell-based, P. falciparum Indochina, OD700, 1 h (AID 1154); details: P. falciparum Indochina infected RBC osmotic lysis, higher = more signal, called active from +8 up or from −8 down
[4] = PSAC antagonists in infected red cells, primary screen, cell-based, P. falciparum Indochina, OD700, 2 h (AID 1155);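 note: lysis reports solute entry through the parasite surface anion channel PSAC; channel blockers reduce lysis of infected cells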; details: P. falciparum Indochina infected erythrocytes, osmotic lysis OD700; higher = more signal, called active from +8 up or from −8 down
[5] = osmotic lysis modulators in infected erythrocytes, primary screen, PSAC antagonist project, cell-based, P. falciparum Indochina, OD700, 3 h (AID 1156); details: higher = more signal, called active from +8 up or from −8 down
[6] = PSAC antagonists in infected red cells, primary screen, cell-based, P. falciparum Indochina, OD700, 18 h (AID 1157); details: P. falciparum Indochina infected erythrocytes, osmotic lysis OD700, 18 h; higher = more signal, called active from +8 up or from −8 down
[7] = modulators of S6 phosphorylation in cells, primary screen, cell-based, A549, cytoblot, luminescence, serum-stimulated (AID 1158); details: A549 phospho-S6 cytoblot, 5 h, higher = more signal;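 note: serum-stimulated A549 lung adenocarcinoma cells; signal is phosphorylated S6 detected by cytoblot immunostaining with HRP secondary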
[8] = biological target: NADPH oxidase 2 (Homo sapiens) (UniProt P04839); experiment: NOX2-dependent H2O2 signal modulators, primary screen, NOX inhibitor project, cell-based, HEK293-NOX2, PMA-stimulated, Amplex Red fluorescence (AID 1159); details: 45 min, higher = more signal, called active from +8 up or from −8 down; note: test concentration not given here
NADPH oxidase 2 (Homo sapiens), sequence (P04839 whole entry, looked up): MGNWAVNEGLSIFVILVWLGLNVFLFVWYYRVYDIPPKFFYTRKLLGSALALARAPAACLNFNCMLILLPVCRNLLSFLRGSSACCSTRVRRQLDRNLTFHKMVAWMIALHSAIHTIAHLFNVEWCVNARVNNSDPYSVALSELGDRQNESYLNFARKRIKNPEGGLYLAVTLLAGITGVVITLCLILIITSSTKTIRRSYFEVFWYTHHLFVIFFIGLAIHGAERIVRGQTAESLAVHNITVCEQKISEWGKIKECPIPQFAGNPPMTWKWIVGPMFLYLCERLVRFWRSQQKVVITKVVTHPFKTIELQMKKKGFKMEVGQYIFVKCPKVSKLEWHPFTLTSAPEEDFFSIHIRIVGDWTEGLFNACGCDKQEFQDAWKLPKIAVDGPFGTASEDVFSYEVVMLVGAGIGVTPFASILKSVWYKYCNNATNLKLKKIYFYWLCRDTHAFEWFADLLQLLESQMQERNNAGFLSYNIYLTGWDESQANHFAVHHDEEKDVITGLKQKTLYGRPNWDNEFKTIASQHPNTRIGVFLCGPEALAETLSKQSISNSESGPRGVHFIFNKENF

[9] = biological target: NADPH oxidase 4 (Homo sapiens) (UniProt Q9NPH5); experiment: NOX4-dependent H2O2 signal modulators, primary screen, NOX inhibitor project, cell-based, HEK293-NOX4, tetracycline-induced, Amplex Red fluorescence (AID 1160); details: 45 min, higher = more signal, called active from +8 up or from −8 down
NADPH oxidase 4 (Homo sapiens), sequence (Q9NPH5 whole entry, looked up): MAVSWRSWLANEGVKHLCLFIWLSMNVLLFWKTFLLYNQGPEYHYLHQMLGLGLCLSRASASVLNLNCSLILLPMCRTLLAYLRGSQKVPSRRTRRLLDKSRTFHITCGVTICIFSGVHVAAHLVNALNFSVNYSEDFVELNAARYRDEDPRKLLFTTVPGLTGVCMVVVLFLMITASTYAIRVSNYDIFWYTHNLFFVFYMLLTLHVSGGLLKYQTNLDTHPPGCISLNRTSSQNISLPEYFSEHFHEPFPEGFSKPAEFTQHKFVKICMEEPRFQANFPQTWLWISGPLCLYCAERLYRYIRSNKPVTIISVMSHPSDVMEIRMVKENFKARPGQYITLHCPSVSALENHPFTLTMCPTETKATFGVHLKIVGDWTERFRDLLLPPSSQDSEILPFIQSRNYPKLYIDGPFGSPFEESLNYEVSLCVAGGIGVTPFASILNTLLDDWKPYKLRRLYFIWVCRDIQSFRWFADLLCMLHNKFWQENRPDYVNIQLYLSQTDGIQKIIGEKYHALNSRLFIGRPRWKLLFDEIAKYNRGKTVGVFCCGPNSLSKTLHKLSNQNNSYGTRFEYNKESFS

[10] = biological target: NADPH oxidase 5 (Homo sapiens) (UniProt Q96PH1); experiment: NOX5-dependent H2O2 signal modulators, primary screen, NOX inhibitor project, cell-based, HEK293-NOX5, Amplex Red fluorescence (AID 1161); details: HEK293-NOX5, ionomycin, 45 min, higher = more signal
NADPH oxidase 5 (Homo sapiens), sequence (Q96PH1 whole entry, looked up): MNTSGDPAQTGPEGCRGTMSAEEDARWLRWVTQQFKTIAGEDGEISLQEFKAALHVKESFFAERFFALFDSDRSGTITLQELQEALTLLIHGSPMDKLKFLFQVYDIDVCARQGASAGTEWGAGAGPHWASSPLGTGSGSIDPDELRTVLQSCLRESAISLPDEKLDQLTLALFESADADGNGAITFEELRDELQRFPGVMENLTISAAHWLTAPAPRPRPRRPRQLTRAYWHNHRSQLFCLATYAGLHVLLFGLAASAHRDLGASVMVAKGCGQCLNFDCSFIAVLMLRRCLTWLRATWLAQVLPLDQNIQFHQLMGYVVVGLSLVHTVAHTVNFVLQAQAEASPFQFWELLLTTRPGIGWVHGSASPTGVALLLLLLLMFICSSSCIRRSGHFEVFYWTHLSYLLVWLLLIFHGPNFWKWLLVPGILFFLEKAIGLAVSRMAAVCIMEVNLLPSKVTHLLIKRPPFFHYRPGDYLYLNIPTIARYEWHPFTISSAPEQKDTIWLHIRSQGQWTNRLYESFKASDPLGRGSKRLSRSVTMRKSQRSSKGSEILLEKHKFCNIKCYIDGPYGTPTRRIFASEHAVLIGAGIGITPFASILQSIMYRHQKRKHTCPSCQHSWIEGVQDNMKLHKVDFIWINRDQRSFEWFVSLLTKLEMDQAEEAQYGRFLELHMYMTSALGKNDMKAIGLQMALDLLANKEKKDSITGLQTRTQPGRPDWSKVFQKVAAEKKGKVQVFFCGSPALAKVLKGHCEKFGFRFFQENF

[11] = A549 cell viability effects, profiling panel, calcein-AM fluorescence, 48 h, basal (AID 1162); details: higher = more signal; note: test concentration not given here
[12] = adipocyte viability effects, profiling panel, cell-based, 3T3-L1 adipocytes, calcein-AM fluorescence, 48 h, basal (AID 1163); details: 3T3-L1 adipocytes viability, higher = more signal; note: test concentration not given here
[13] = HepG2 cell viability effects, profiling panel, calcein-AM fluorescence, 48 h, basal (AID 1164); details: higher = more signal; note: test concentration not given here
[14] = MM1S cell viability effects, profiling panel, calcein-AM fluorescence, 48 h, basal (AID 1165); details: higher = more signal;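 note: viability of MM1S multiple myeloma cells under basal unstimulated conditions; test concentration not given here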
[15] = basal RPMI8226 viability, no added stimulus, profiling panel, cell-based, calcein-AM fluorescence, 48 h, PK04 Diversity Set (AID 1166); details: RPMI8226 myeloma viability, higher = more signal;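 note: cells grown under basal conditions without added stimulus; test concentration not given here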
[16] = basal HepG2 mitochondrial membrane potential changes, profiling panel, cell-based, JC-1 fluorescence, 24 h, 100 nL compound (AID 1167); details: higher = more signal; note: test concentration not given here
[17] = basal 3T3-L1 adipocyte mitochondrial potential changes, profiling panel, cell-based, JC-1 fluorescence, 3T3-L1 adipocytes, 24 h, 100 nL compound (AID 1168); details: JC-1 mitochondrial fluorescence, higher = more signal, called active from +8 up or from −8 down; note: test concentration not given here
[18] = basal RPMI8226 mitochondrial membrane potential changes, profiling panel, cell-based, JC-1 fluorescence, 24 h, 100 nL compound (AID 1169); details: RPMI8226 myeloma, JC-1 mitochondrial potential fluorescence, higher = more signal; note: test concentration not given here
[19] = basal MM1S mitochondrial membrane potential changes, profiling panel, cell-based, JC-1 fluorescence, 24 h, 100 nL compound (AID 1170); details: higher = more signal; note: test concentration not given here
[20] = A549 lung cancer cell viability effects, profiling panel, resazurin fluorescence, 24 h, PK04 Diversity Set (AID 1171); details: higher = more signal, called active from +8 up or from −8 down; note: test concentration not given here

Row | SMILES | z-score [1] | composite z-score [2] | z-score [3] | z-score [4] | z-score [5] | z-score [6] | z-score [7] | z-score [8] | z-score [9] | z-score [10] | z-score [11] | z-score [12] | z-score [13] | z-score [14] | z-score [15] | z-score [16] | z-score [17] | z-score [18] | z-score [19] | z-score [20]
1 | CN(C)CCCNC(=O)[C@@H]1c2ccccc2C(=O)N(C2Cc3ccccc3C2)[C@H]1c1ccc(CO)cc1 | 0.776 (inactive) | -0.765 | 3.98 (inactive) | 0.517 (inactive) | 1.79 (inactive) | 0.281 (inactive) | -0.421 | 0.498 (inactive) | 1.25 (inactive) | 0.545 | 1.61 | 0.121 | 1.99 | -0.233 | -1.28 | 3.81 | 0.571 (inactive) | -0.066 | -0.311 | 0.267 (inactive)
2 | CCCCC(O)C1C=CC2C(=O)N(C)C(=O)C2N1Nc1ccccc1 (stereo not given) | -1.37 (inactive) | 0.165 | -0.242 (inactive) | 0.735 (inactive) | 0.243 (inactive) | 1.17 (inactive) | -1.35 | -1.32 (inactive) | -3.48 (inactive) | -2.72 | -0.961 | -1.89 | -0.595 | -1.29 | -0.419 | -1.73 | 0.64 (inactive) | -0.16 | 0.402 | -0.98 (inactive)
3 | COc1ccc([Si](C)(C)[C@H]2[C@H](CC(=O)N3Cc4ccccc4C[C@H]3CO)O[C@@]3(C(=O)N(Cc4cccc(N5C(=O)c6cccc7cccc5c67)c4)c4ccccc43)[C@@H]2C)cc1 | -0.437 (inactive) | -0.362 | 5.25 (inactive) | 0.572 (inactive) | 1 (inactive) | 0.793 (inactive) | -0.112 | -1.79 (inactive) | -0.0145 (inactive) | -0.799 | 0.653 | 0.986 | -0.475 | -2.54 | -4.12 | 0.813 | 0.611 (inactive) | -1.19 | -1.72 | -1.02 (inactive)
4 | C[N+](C)(C)CCCC[C@@H]1NC(=O)[C@H]2C[C@@H](C(=O)NCCCCCNC(=O)CS)[C@@H](c3ccc(O)cc3)N2C1=O | 1.65 (inactive) | -0.0162 | 0.105 (inactive) | -0.38 (inactive) | -0.364 (inactive) | -2.52 (inactive) | 1.46 | 0.236 (inactive) | 0.335 (inactive) | 1.52 | 0.809 | -0.464 | 0.664 | 0.949 | -1.51 | 1.45 | -0.0341 (inactive) | 0.287 | -0.013 | -0.567 (inactive)
5 | NC(=O)[C@@]1(CCS(=O)(=O)c2ccccc2)COC(c2ccc(OCCCO)cc2)=N1 | 1.05 (inactive) | 0.281 | 22.1 (active) | 4.56 (inactive) | 0.815 (inactive) | 0.939 (inactive) | -0.192 | -2.33 (inactive) | -0.383 (inactive) | -0.124 | -0.339 | -0.519 | 0.344 | -0.0256 | 0.458 | -0.522 | -0.762 (inactive) | -0.436 | -0.942 | -0.721 (inactive)
6 | COC(=O)[C@H](Cc1ccc(O)cc1)N1CC2=CCCC=C[C@@H]2[C@H]1[C@H](O)Cc1ccccc1 | 1.42 (inactive) | -0.149 | 3.23 (inactive) | -1.53 (inactive) | -0.241 (inactive) | -2.05 (inactive) | 0.814 | 0.63 (inactive) | -3.8 (inactive) | -2.8 | 0.852 | 0.308 | -0.231 | -3.12 | -0.833 | -1.68 | -0.501 (inactive) | -0.521 | -1.58 | 0.481 (inactive)
7 | C=C(CC1([C@@H](NP(=O)(c2ccccc2)c2ccccc2)[C@H]2C[C@@H]2CCN(C(=O)OCC)S(=O)(=O)c2ccc(C)cc2)CC1)c1ccccc1 | -1.42 (inactive) | 0.723 | 2.02 (inactive) | 0.939 (inactive) | 2.36 (inactive) | 1.28 (inactive) | 0.603 | 0.464 (inactive) | -1.66 (inactive) | -3.34 | -2.02 | 1.2 | -1.12 | -0.798 | -3.89 | 4.8 | -1.47 (inactive) | -0.699 | -1.09 | 0.789 (inactive)
8 | COc1cc2c(cc1O)C(C1CC1)N(Cc1ccc([N+](=O)[O-])o1)CC2 (stereo not given) | -1.03 (inactive) | 0.0446 | 23.7 (active) | 6.01 (inactive) | 0.359 (inactive) | 0.892 (inactive) | 0.106 | -4.17 (inactive) | -2.46 (inactive) | -3.45 | -0.37 | 0.393 | -0.181 | -0.201 | 0.741 | -1.57 | -0.0836 (inactive) | -0.748 | 0.0309 | 0.533 (inactive)
